Whole data set: some 33,000 sequences, median “E-score (-0.5 to 0.5)” near -0.021, cut for the highest 2% near 0.32. The list comes from a sample in which the highest values are over-represented; it also holds similar and randomly drawn sequences.
target: T1, Zap1 (UniProt P47043); test: PBM E-score (8-mer binding enrichment) (E-score (-0.5 to 0.5)); higher = stronger / more preferred TF binding; conditions: protein concentration: 200 nM; construct: GST-full length
T1 sequence: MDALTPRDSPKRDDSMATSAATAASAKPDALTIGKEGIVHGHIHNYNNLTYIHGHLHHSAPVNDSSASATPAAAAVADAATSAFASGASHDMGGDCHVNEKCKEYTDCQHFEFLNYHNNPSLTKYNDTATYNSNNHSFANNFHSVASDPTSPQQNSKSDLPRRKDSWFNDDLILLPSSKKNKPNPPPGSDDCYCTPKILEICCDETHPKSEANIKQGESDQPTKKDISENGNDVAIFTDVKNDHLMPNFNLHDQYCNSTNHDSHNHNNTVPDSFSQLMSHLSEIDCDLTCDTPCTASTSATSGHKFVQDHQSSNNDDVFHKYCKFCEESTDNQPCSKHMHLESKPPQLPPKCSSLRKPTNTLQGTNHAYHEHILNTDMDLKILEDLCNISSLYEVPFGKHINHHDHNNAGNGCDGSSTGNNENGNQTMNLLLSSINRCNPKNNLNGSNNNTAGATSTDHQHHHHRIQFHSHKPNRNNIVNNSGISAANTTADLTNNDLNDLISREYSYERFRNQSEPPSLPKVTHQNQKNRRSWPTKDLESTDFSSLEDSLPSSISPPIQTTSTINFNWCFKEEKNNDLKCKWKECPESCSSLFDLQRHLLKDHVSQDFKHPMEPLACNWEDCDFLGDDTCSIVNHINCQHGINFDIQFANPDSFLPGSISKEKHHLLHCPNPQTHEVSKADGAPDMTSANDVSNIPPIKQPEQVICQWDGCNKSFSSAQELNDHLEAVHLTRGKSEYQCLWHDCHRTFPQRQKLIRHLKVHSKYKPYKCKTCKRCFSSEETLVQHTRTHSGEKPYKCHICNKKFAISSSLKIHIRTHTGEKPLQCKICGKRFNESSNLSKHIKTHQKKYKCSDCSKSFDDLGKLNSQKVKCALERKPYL
Method in brief: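 E-scores (a modified Wilcoxon-Mann-Whitney statistic) were assigned by the Universal PBM Analysis Suite to every ungapped eight-base word pooled with its reverse complement. The input came from universal all-10-mer Agilent arrays made double-stranded by primer extension and probed with GST-tagged yeast transcription factors at about 100-200 nM. Fluorescent anti-GST detected bound protein, and masliner normalised the scans.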

Sequence | PBM E-score
AGGACCCT | 0.226
GAGCTAGC | -0.179
GTGTTGAA | -0.0764
GGTTACTA | 0.447
GAGAACTC | -0.146
ATTAATAG | 0.195
AACCTTCC | 0.21
CTAGGTCA | 0.117
CGTAATCA | 0.196
GAGCTTAA | -0.0983
ATATCAGA | 0.0906
CGGTAATA | 0.219
ATGGGCGG | -0.125
CAGATGAA | -0.103
ACATTTGC | -0.00108
CAGTTACG | -0.0217
AGTAAACC | 0.177
CCGGACCG | -0.129
GCGTTACA | 0.126
CACCAAAA | 0.235
CGTTAGAG | -0.109
ACCCCAAG | 0.311
ATCTGGAA | -0.00838
GGAACAAA | 0.111
AACCCTAA | 0.452

Sequence | PBM E-score
AGACAATA | 0.0476
GACCCGAA | 0.175
GAGTACCC | 0.342
AATAACGG | 0.169
CTGGTCAC | 0.148
AGGTCATC | 0.373
GGTACCCA | 0.411
CCCCAGTA | -0.0431
CAACCTAA | 0.203
AATCTCGC | -0.0495
GCAGGTTA | 0.335
CTAGTAGC | -0.168
AGGAAACC | 0.272
ACCCTTGA | 0.383
ACTCTTGC | 0.0703
ACCTTATG | 0.314
AATAGACG | -0.163
ACCTACCC | 0.316
GACGGGTA | 0.0159
AAGGTAAG | 0.0248
CCCCTTAG | 0.107
ACCCACCT | 0.213
GAGGGTAA | 0.264
ATTATACA | 0.0605
AGGGGTCA | 0.438

Sequence | PBM E-score
AAGGGTAG | 0.375
CCCTTGAG | 0.33
CGTACAGA | -0.231
ATTATACC | 0.338
ACTACCCC | 0.215
ATATCTCC | -0.149
AACTAATA | 0.314
TGGGGTAA | 0.347
ATAAGGTA | 0.231
AGCCCCCT | -0.406
AGCCCAAC | -0.0986
AAAGGGTC | 0.363
AAGGTTGG | 0.281
ATGGTACA | 0.08
CCTGACCG | 0.0354
GTCCTTTA | 0.132
AGGGGGTA | 0.0442
CAACCCAA | 0.272
CGCGGTTC | 0.181
TAGGGTCA | 0.408
AAGATAGC | -0.144
CAGCTAAA | 0.0244
ACAGCAAC | -0.00827
AAACCCTC | 0.175
CTGAGGTA | 0.275

Sequence | PBM E-score
GCTGGGGA | -0.0703
GACCCCGA | 0.244
GTAGGTTA | 0.39
AGACCCTA | 0.298
AAACGTAG | -0.0378
ACCCTCCT | 0.189
AGCGACCG | -0.13
CCCTCTGA | 0.0399
AGGCTTTG | -0.027
CACCCACA | 0.168
GCTAATCC | -0.0663
ATCCTCTA | -0.118
ATAGGTTA | 0.46
AGGCCCAA | -0.0071
AAGGTCGA | 0.176
ACATACCT | 0.118
AAAACCAT | 0.283
AACCGCAG | 0.126
ATCCTCAC | 0.0272
ATCCTAAT | 0.0542
CGATAACC | 0.46
GGAGGCAA | -0.188
ACTTTAGA | 0.0114
GGGGTAAC | 0.37
GGATAAAC | 0.149

Sequence | PBM E-score
GACCCCAA | 0.172
AGTAACCC | 0.443
GACCTTAC | 0.13
CGTTACAA | 0.121
AGTGGTTC | 0.129
AAAAGGGC | 0.149
CCCCCTAG | -0.343
CGACCTCA | 0.081
CCGGGTGA | 0.218
CCCATCTA | -0.0762
AAGTAACC | 0.393
ATATCTGG | -0.138
ACCATAAC | 0.399
CCGCCCCG | 0.341
AAAAGTCG | -0.033
ATAGGTGA | 0.0727
TAAGGTAA | 0.271
ACCTGCCG | -0.0789
GTAATGCA | -0.157
AGACCTCA | 0.0826
GGGGCCTA | -0.136
CTGGGTTC | 0.0979
CGGTCCCA | -0.0137
CCCCCTAA | -0.277
TACGAATA | 0.197

Sequence | PBM E-score
TACTTGCA | 0.0221
ATAAGGTC | 0.184
AGCGGTTC | 0.164
TAACCGAA | 0.319
AAATATAT | 0.224
AGATTGAA | -0.0374
AGCCTAAG | -0.216
ACCCTGTG | 0.367
CCAGGGGA | -0.0512
ATGGCCAG | 0.268
AACCTATG | 0.258
CCGATCGG | 0.13
TACCACAA | 0.359
AAACCTCA | 0.232
CCCCACCG | 0.163
GGCCTCGA | 0.00761
CTTCTACA | -0.0296
AATAACCC | 0.466
CCCCTGAG | -0.0275
CGAGGTTA | 0.455
CCCATAAA | 0.161
CCTTATAG | 0.262
CCAGGGTC | 0.19
AAGTACCT | 0.213
TCCCTGCA | 0.0185

Sequence | PBM E-score
AAGCTATT | -0.138
CAAAACTG | 0.0208
TCGTACCA | 0.149
AGTACTTC | 0.148
AGTTATAG | 0.148
TAACCCAA | 0.424
AAGGTCCC | 0.152
ATTCTTGA | 0.0771
ACCTTGAA | 0.337
ATGGTTGC | 0.0738
CGTTAAAC | 0.21
ACCTTTAT | 0.352
AACGGTTC | 0.107
CTGGAGGA | -0.216
CAAGGTAA | 0.191
ACCCTCGG | 0.329
GCAGTAAA | 0.104
AAGAGATG | -0.16
AAGGTATG | 0.226
AACCACTA | 0.369
TTAACCAA | 0.317
TCCACGAA | 0.111

— the supplement of paper PMC3334620
